Laboratory results from PubChem BioAssay AID720597 (Broad Institute, 2013).
Potency and affinity values are given separately. Active and inactive are the calls of the source.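 Rule for the calls: active = fitted half-maximal dose no more than twice the top valid tested dose, for compounds that lower signal; inconclusive = fit invalid, or curve flat with activity between -70 and -30; inactive = potency past limit, curve flat within ±30, or signal increasing.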

What follows are compounds tested against NAD-dependent protein deacylase sirtuin-5, mitochondrial (Homo sapiens) (UniProt Q9NXA8) (assay: blockers of sirtuin-5 peptide desuccinylation – biochemical, fluorescence imaging, cherry-pick, set 6, dose response (AID 720597;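 note: lower AMC signal can also come from blocking the trypsin step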)). Settings: Purified SirT5, succinyl-peptide-AMC/trypsin fluorescence; series mostly up to 15 µM.
Sequence of NAD-dependent protein deacylase sirtuin-5, mitochondrial (Homo sapiens) (Q9NXA8 whole entry, looked up): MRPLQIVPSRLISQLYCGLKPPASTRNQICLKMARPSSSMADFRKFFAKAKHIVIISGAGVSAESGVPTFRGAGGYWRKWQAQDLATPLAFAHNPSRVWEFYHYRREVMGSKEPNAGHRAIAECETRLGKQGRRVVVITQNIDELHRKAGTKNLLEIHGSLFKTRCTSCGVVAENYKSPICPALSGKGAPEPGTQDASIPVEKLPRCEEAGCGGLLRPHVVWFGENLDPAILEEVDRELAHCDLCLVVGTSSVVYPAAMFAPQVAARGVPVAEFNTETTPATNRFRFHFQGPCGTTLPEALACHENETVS

outcome, inactive:
O=S(=O)(c1ccc(F)cc1)N1CCCCN2[C@H](CO)[C@H](c3ccc(-c4ccccc4F)cc3)[C@@H]2C1, COc1cccc(NC(=O)N2CC(=O)N3[C@H](CO)[C@H](c4ccc(C#CCC5CCCC5)cc4)[C@@H]3C2)c1, CCCC#Cc1ccc(CC[C@H]2O[C@H]3CC[C@@H](CO)O[C@H]3C[C@H]2NS(=O)(=O)c2ccccc2)cc1, C[C@@H]1CN([C@@H](C)CO)C(=O)c2cc(-c3cccc(F)c3)cnc2O[C@H]1CN(C)C(=O)Nc1cc(F)ccc1F, CN1c2ccc(-c3ccc(F)cc3)cc2[C@@H]2[C@@H](CCN2C(=O)c2ccncc2)[C@@H]1CO, COc1ccccc1S(=O)(=O)N(C)C[C@H]1Oc2cc(C#CCC3CCCC3)ccc2S(=O)(=O)N([C@@H](C)CO)C[C@@H]1C, Cc1ccc(S(=O)(=O)Nc2ccc3c(c2)C(=O)N([C@@H](C)CO)C[C@@H](C)[C@H](CN(C)Cc2ccc(C(F)(F)F)cc2)OCCCC[C@@H](C)O3)cc1, CCOC(=O)N(C)C[C@@H]1OCc2ccccc2-c2ccccc2C(=O)N([C@@H](C)CO)C[C@H]1C, C[C@@H]1CN([C@@H](C)CO)C(=O)c2cc(NC(=O)C3CC3)ccc2O[C@@H]1CN(C)S(=O)(=O)c1cn(C)cn1, C[C@H]1CN([C@@H](C)CO)C(=O)c2cccc(NS(=O)(=O)c3cn(C)cn3)c2O[C@H]1CN(C)Cc1ccc(Oc2ccccc2)cc1, C[C@@H]1CN([C@@H](C)CO)C(=O)c2cccc(NS(=O)(=O)c3ccc(F)cc3)c2O[C@H]1CN(C)C(=O)Nc1ccccc1
